Test in all cases: MAPPIT interaction score (arbitrary units); higher = stronger binary interaction signal, active = hit call of the paper
Assay [1] deals with Uba4. The following applies: MAPPIT configuration: N-N; pair source set: Curagen_high_conf.
Assay [2] deals with Tim17b2. The following applies: MAPPIT configuration: N-C.
The target of assay [3] is Trxr1. Particulars: MAPPIT configuration: N-N; pair source set: Finley_Y2H;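 active = MAPPIT score above the 99th percentile of random reference set scores in the same batch; inactive = at or below it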.
For assay [4], the target named is Tom20. The following applies: MAPPIT configuration: N-N; pair source set: DPIM.
Assay [5] concerns the target Tcs6. The following applies: MAPPIT configuration: N-N; pair source set: screen_2.
Assay [6] has as its target Tgi. The following applies: MAPPIT configuration: N-N; pair source set: Lit-BM-16.
Assay [7] has as its target yki. The following applies: MAPPIT configuration: N-N; pair source set: Lit-BM-16.
The target of assay [8] is Tm1. The following applies: MAPPIT configuration: N-N; pair source set: Curagen_high_conf.
The target in assay [9] is Uba5. Particulars: pair source set: RRS.
Assay [10] deals with Traf-like. Particulars: MAPPIT configuration: N-N; pair source set: Curagen_low_conf.
For assay [11], the target named is TwdlW. The following applies: MAPPIT configuration: N-N; pair source set: Lit-BS-16.
For assay [12], the target named is U4-U6-60K. The following applies: MAPPIT configuration: N-N; pair source set: DPIM.
For assay [13], the target named is Tsp74F. The following applies: MAPPIT configuration: N-C; pair source set: screen_3.
For assay [14], the target named is TfIIA-L. Particulars: MAPPIT configuration: N-N; pair source set: screen_2.
In assay [15] the target is Tsp96F. The following applies: MAPPIT configuration: N-C; pair source set: screen_3.
Assay [16] has as its target ninaD. Particulars: MAPPIT configuration: N-C; pair source set: screen_3.

± gives the standard deviation of the averaged measurements.
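Note: HEK293T cells with Epo stimulation, STAT-responsive firefly luciferase reporter, fold induction versus unstimulated cells divided by the larger fold induction of two negative controls lacking either bait or prey.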

B1: Coa8 (protein)
chain: MNKCFRCQPRISLFQFSLPRCYAAVQPGCPPPQEKPVVGLPHKPDPKTVKCDYIGPPDAQSNLRPYVRHYGDEETRLARSLRLKRIEVEAWNTDFWTKHNKRFYEEKEDFIRLHKESGTSEVSADQMSHFYKAFLDKNWRIHIMYNISWYLKNFDILTLAAAVQLQRLLALAKRRS
As for B1, the MAPPIT interaction score in [1] was 2.52 (active).

B2: CG3792 (protein)
chain: MTDLIRQGALFLMSEKCYDNYFLYHNFLDVPCFKALLSKGLGLAIIAGSVLVKVPQVLKILNSKSGEGINIVGVVLDLLAISFHLSYNFMHGYPFSAWGDSTFLAIQTVTIAVLVLFFNGRKAQSGLFLVGYVVLMYVLNSGLTPMSVLFTIQSCNIPILLVGKLSQAYTNYQAGSTGQLSAATVIMMFAGSVARIFTSIQETGDFMIILTFIASTFANSVILGQLIYYWNKPAGVKVKDSKAKKPKTKKDD
B2: in assay [2] (pair source set: screen_3), the MAPPIT interaction score was -0.183 (inactive).

B3: CG7639 (protein)
chain: MPKSGRDGGASKDSKYDLSKISARVDRVNVSGLLRTHNDYVMRAADGLFKASNFQDLMLEAMSTKSYLHELGIFKDVSVHIDVSRGADASPQGYEVTFKGNEMSRMMGSAGTEIGQNEGSLRTELTIPNILGRGENISLQGSYSSTRANDLQLKFWKPFFHTRFKENRPEMSFSIFRQTDRFDISSFQTTNIGYLVDFSAHTMVGVDLTHSLQYENAIRDVGLLNKSVPFAIRDHCGPKLASLLRYSVVYDNRDGNVFPTRGIYLKSVNEYCGLGGNVAYTSSTAHGELNVPLFAGLVAQFCARVGVVKETKNTTQLPISSLFYCGGPLTLRGFKFGGAGPVVESTPIGAQSFWCTGAHLWAPLPFAGVFKNLASHFRMHFFYNIGNNNSFSTENMRSAFGMGLAVKLAERARIELNYCVPVRHQDTDRILNGFQFGIGYEFV
As for B3, the MAPPIT interaction score in assay [3] is -0.0261 (inactive).

B4: grk (protein)
chain: MMQIPFTRIFKVIFVLSTIVAVTDCCSSRILLLREHTLKIVQHQHSHMHEHAHELQQQIQETAVELLNRLELQRKQLEASAQEEADQLHPDTDPNPDSGGQLPNADDSIAADPEQDGIILGSSTDTWLASESSTPITDSETVTTPETVTHTGEPPPDPSSSSTPDSTTPSPNDKETEIQMLPCSEAYNTSFCLNGGHCFQHPMVNNTVFHSCLCVNDYDGERCAYKSWNGDYIYSPPTAQRKVRMAHIVFSFPVLLMLSSLYVLFAAVFMLRNVPDYRRKQQQLHLHKQRFFVRC
Take B4: the MAPPIT interaction score in assay [4] was 0.109 (inactive).

B5: Tcs3 (protein)
chain: MVCALGIEGSANKIGIGIIRDGKVLANVRRTYITPPGEGFLPKETAKHHREAILGLVESSLKEAQLKSSDLDVICYTKGPGMAPPLLVGAIVARTLSLLWNIPLLGVNHCIGHIEMGRLITGAQNPTVLYVSGGNTQVIAYSNKRYRIFGETIDIAVGNCLDRFARIIKLSNDPSPGYNIEQLAKSSNRYIKLPYVVKGMDVSFSGILSYIEDLAEPGKRQNKRKKPQEEEVNNYSQADLCYSLQETIFAMLVEITERAMAHCGSNEVLIVGGVGCNERLQEMMRIMCEERGGKLFATDERYCIDNGLMIAHAGAEMFRSGTRMPFEESYVTQRFRTDEVLVSWRDD
With B5, the MAPPIT interaction score in assay [5] is 1.93 (inactive).

B6: sd (protein)
chain: MKNITSSSTCSTGLLQLQNNLSCSELEVAEKTEQQAVGPGTIPSPWTPVNAGPPGALGSADTNGSMVDSKNLDVGDMSDDEKDLSSADAEGVWSPDIEQSFQEALSIYPPCGRRKIILSDEGKMYGRNELIARYIKLRTGKTRTRKQVSSHIQVLARRKLREIQAKIKVQFWQPGLQPSTSQDFYDYSIKPFPQPPYPAGKTSTAVSGDETGIPPSQLPWEGRAIATHKFRLLEFTAFMEIQRDEIYHRHLFVQLGGKPSFSDPLLETVDIRQIFDKFPEKSGGLKDLYEKGPQNAFYLVKCWADLNTDLTTGSETGDFYGVTSQYESNENVVLVCSTIVCSFGKQVVEKVESEYSRLENNRYVYRIQRSPMCEYMINFIQKLKNLPERYMMNSVLENFTILQVMRARETQETLLCIAYVFEVAAQNSGTTHHIYRLIKE
Take B6: the MAPPIT interaction score was 0.163 (inactive) in [6] and 0.822 (inactive) in [7].

B7: RpS19b (protein)
chain: MPGVTVKEIDQHVLTKNMAAFLKKSGKIFVPEQAVYMKTGKFKETAPTDDDWFYTRCASIMRHLYLRSPAGVGAFTKVYSGRKRNGVRPSKHCRSSDGCIRKALQALEAANMVERHPDGGRKLTPQGQRNLDRIANKIVAKQRERSAPVSMIITT
Take B7: the MAPPIT interaction score in assay [8] was 0.314 (inactive).

B8: htl (protein)
chain: MAAAWSWRASHSTITMTSGSLVVLFLLLSIWQPAVQVEGRRQMANSQEMIKDHLGARSQNKTPAITNNANQSSTSSADLDDGAADDDDNKADLPVNVSSKPYWRNPKKMSFLQTRPSGSLLTLNCHALGNPEPNITWYRNGTVDWTRGYGSLKRNRWTLTMEDLVPGDCGNYTCKVCNSLGCIRHDTQVIVSDRVNHKPILMTGPLNLTLVVNSTGSMHCKYLSDLTSKKAWIFVPCHGMTNCSNNRSIIAEDKDQLDFVNVRMEQEGWYTCVESNSLGQSNSTAYLRVVRSLHVLEAGVASGSLHSTSFVYIFVFGGLIFIFMTTLFVFYAIRKMKHEKVLKQRIETVHQWTKKVIIFKPEGGGDSSGSMDTMIMPVVRIQKQRTTVLQNGNEPAPFNEYEFPLDSNWELPRSHLVLGATLGEGAFGRVVMAEVNNAIVAVKMVKEGHTDDDIASLVREMEVMKIIGRHINIINLLGCCSQNGPLYVIVEYAPHGNLKDFLYKNRPFGRDQDRDSSQPPPSPPAHVITEKDLIKFAHQIARGMDYLASRRCIHRDLAARNVLVSDDYVLKIADFGLARDIQSTDYYRKNTNGRLPIKWMAPESLQEKFYDSKSDVWSYGILLWEIMTYGQQPYPTIMSAEELYTYLMSGQRMEKPAKCSMNIYILMRQCWHFNADDRPPFTEIVEYMDKLLQTKEDYLDVDIANLDTPPSTSDEEEDETDNLQKWCNY
As to B8, the MAPPIT interaction score was -0.924 (inactive) in assay [9] (MAPPIT configuration: N-C) and -0.283 (inactive) in [9] (MAPPIT configuration: N-N).

B9: Mlp84B (protein)
chain: MPSFQPIEAPKCPRCGKSVYAAEERLAGGYVFHKNCFKCGMCNKSLDSTNCTEHERELYCKTCHGRKFGPKGYGFGTGAGTLSMDNGSQFLRENGDVPSVRNGARLEPRAIARAPEGEGCPRCGGYVYAAEQMLARGRSWHKECFKCGTCKKGLDSILCCEAPDKNIYCKGCYAKKFGPKGYGYGQGGGALQSDCYAHDDGAPQIRAAIDVDKIQARPGEGCPRCGGVVYAAEQKLSKGREWHKKCFNCKDCHKTLDSINASDGPDRDVYCRTCYGKKWGPHGYGFACGSGFLQTDGLTEDQISANRPFYNPDTTSIKARDGEGCPRCGGAVFAAEQQLSKGKVWHKKCYNCADCHRPLDSVLACDGPDGDIHCRACYGKLFGPKGFGYGHAPTLVSTSGESTIQFPDGRPLAGPKTSGGCPRCGFAVFAAEQMISKTRIWHKRCFYCSDCRKSLDSTNLNDGPDGDIYCRACYGRNFGPKGVGYGLGAGALTTF
Regarding B9, the MAPPIT interaction score in assay [10] is -0.422 (inactive).

B10: RpS3 (protein)
chain: MNANLPISKKRKFVSDGIFKAELNEFLTRELAEDGYSGVEVRVTPSRTEIIIMATKTQQVLGEKGRRIRELTAMVQKRFNFETGRIELYAEKVAARGLCAIAQAESLRYKLTGGLAVRRACYGVLRYIMESGAKGCEVVVSGKLRGQRAKSMKFVDGLMIHSGDPCNDYVETATRHVLLRQGVLGIKVKVMLPYDPKNKIGPKKPLPDNVSVVEPKEEKIYETPETEYKIPPPSKPLDDLSEAKVL
In the case of B10, the MAPPIT interaction score in assay [11] was -0.331 (inactive).

B11: meigo (protein)
chain: MNLPERSRFVIYAVGIFVCYFLYGIVQEKLTRGRYGEEVQTDGSVGERFTYALALVWVQCLCNYVFAKVLLTIRPQKEDTTNAGSYVACSLTYLLAMVSTNMAMRWVPYPTAVVGKSAKPIPVMILGVLIGRKSYSWTRYACVLTIVLGVILFMYKEGKVSNLPAETTLLGEVLLFLSLSMDGLTGAVQERIRAASAPSGQQMMRAMNFWSTLMLGVAMVFTGEAKEFMYFTIRHPEAWTHLSLIAVCGVLGQFFIFLMVASFGPLACSVVTTTRKFFTVLCSVLLFGNVLIARQWLGAVLVFAALFVDMLYGKKAPLATAKKPPVEGKLSEEKKLNS
As for B11, the MAPPIT interaction score in assay [2] (pair source set: screen_4) is -0.125 (inactive).

B12: CG2034 (protein)
chain: MLSNLVVTKQKVVLVIDELNRERIAPKFIGSLLHEQGQGADTIKALPTGVSLKHVATFEALIDKYANNNTGSTTDSNSTGFNVILPTLADLLCYQTPAFIFGFLNRLRRSDNVRRVFLWASPQHLQDPHADYILAGCEYLAELVLRLESDKLLSLISRKPGGGVSNRRYSCEVSKTQFKVTPLDGGLPAGASPKQPSPEAEQTTEPASSTFKIELDEDEVLARNALTLPYERTSEPSEGNIIYTPDADDDFDEEDPDEDLCI
Turning to B12, in assay [12], the MAPPIT interaction score was 0.24 (inactive).

B13: Surf4 (protein)
chain: MSIPNEYIAKTEDVAEQVIKRGKNVLPTVARLCLIATFFEDGLRMYIQWNEQREYMDMSWGCGKFLATVFVLVNLLGQLGGCGMVMARFKVDIAVGLLFFIVVLQTVAYSILWDFQFLLRNFALIGALLLVLAEARIEGRSLFAGVPSMGENKPKNFMQLAGRILLAFMFITLIRFELSVWQVIQDIIGSILMVLVVLGYKTKLSALILVALLTILNLYHNAWWTIPSYKPLRDFLKYDFFQTLSVIGGLLMIVSLGPGGVSMDEHKKKW
Take B13: the MAPPIT interaction score in [13] was -0.232 (inactive).

B14: TfIIA-S-2 (protein)
chain: MNYQHYRATTLGRTLQDTLDEMMERGDITKKIANLVLLRYDKSISTALKDHGTSNMSFTAERLETFRCCDNVWTLILKDAEFREDQHSLKVDVVKIVACLGTDNGNE
In [14], B14 had an MAPPIT interaction score of 3.17 ± 3.8.

B15: Tpst (protein)
chain: MRLPYRNKKVTLWVLFGIIVITMFLFKFTELRPTCLFKVDAANELSSQMVRVEKYLTDDNQRVYSYNREMPLIFIGGVPRSGTTLMRAMLDAHPDVRCGQETRVIPRILQLRSHWLKSEKESLRLQEAGITKEVMNSAIAQFCLEIIAKHGEPAPRLCNKDPLTLKMGSYVIELFPNAKFLFMVRDGRATVHSIISRKVTITGFDLSSYRQCMQKWNHAIEVMHEQCRDIGKDRCMMVYYEQLVLHPEEWMRKILKFLDVPWNDAVLHHEEFINKPNGVPLSKVERSSDQVIKPVNLEAMSKWVGQIPGDVVRDMADIAPMLSVLGYDPYANPPDYGKPDAWVQDNTSKLKANRMLWESKAKQVLQMSSSEDDNTNTIINNSNNKDNNNNQYTINKIIPEQHSRQRQHVQQQHLQQQQQQHLQQQQHQRQQQQQQREEESESEREAEPDREQQLLHQKPKDVITIKQLPLAGSNNNNINNNINNNNNNNNIMEDPMADT
On to B15, for which the MAPPIT interaction score in assay [15] is -0.524 (inactive); in assay [16] it was 0.243 (inactive).

Values taken from the supplement of paper PMC10105736.
